T1: FBXL12, Q9NXK8
T1 chain: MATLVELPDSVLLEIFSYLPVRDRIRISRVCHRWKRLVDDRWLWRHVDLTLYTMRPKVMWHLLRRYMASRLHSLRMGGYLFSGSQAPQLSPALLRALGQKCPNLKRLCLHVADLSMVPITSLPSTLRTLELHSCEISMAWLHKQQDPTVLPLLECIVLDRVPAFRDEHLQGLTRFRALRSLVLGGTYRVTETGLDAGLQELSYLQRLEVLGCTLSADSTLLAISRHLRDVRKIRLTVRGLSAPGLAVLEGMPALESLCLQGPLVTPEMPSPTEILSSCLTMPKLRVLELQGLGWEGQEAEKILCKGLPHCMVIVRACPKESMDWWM

B1: FBXL12_hotspot_69_89 (protein)
chain: MIEVRASESSIEYVKELAESALKLAKKALKEKDLETLLKLAEILISAAREIAKYEPEYALELLKELLKLLKEAKTEEAEKAAKEAEKAIKEIKKLIEERK
B2: FBXL12_hotspot_69_88 (protein)
chain: MIEVRVSESSVEYALELGRAAVEKLEEAVKNGDWETAERLVDLIISIAEAIAELRPEEAIELLERAAKILKKDDSEKAKELLEKVEKKIKELKKKAKELK
B3: FBXL12_hotspot_78_94 (protein)
chain: MRKLVITIPEPVTPDEEARRRGVEYQAQAAIEALKAGWEVVISHADTPEAKRAALEILEKAVAETGDKEKIKSADGKNADEMLAELKAELAEEEARRAAA
B4: FBXL12_hotspot_59_84 (protein)
chain: MRKVVIRGPPEQALANALALLRAAVELLKEHAGSELAPRILEFFLSTLKEAVRAAIALGDEEALEEIERLVEEAQEAVDEEDARRLREALERAREEAEAA
B5: FBXL12_hotspot_81_96 (protein)
chain: ATRELRITLQFTADDTEEEIIRRGRYHLELMYEAAKAGWEIASVTLDEAALEKSLTPERQALARRVTAILQEAAAEFRAARDAPDSVFDAILAEALARLA
B6: FBXL12_hotspot_59_83 (protein)
chain: MIEVRVRGPVEEALRRALELLRAARELLKKHKDSPLYPRILEIFESALREAVRLAVEAGDEEALREAEEIVEEAEKVVSPEDAERLREALERAKREAEEE
B7: GBRAPL2_0_7190 (protein)
chain: YEEELEEISKLPIEEFAERGVELVERAVADPSLSLEELEELALRVIRLLYEKVKEEKTEEAEDIYVEAADRIAAILAAVDPRLAAYVATEAGSLLYEWES
B8: FBXL12_hotspot_109_4 (protein)
chain: MTRILVGAATTPEAARHTFSTIVEIAKGLKDEEVIAVLVVLDDPEMRAIAERAAEELRALGAEVRLEVAPTLEALEAARARLLAEAEAEADARDAAAAAA
B9: FBXL12_hotspot_67_86 (protein)
chain: MLRLLVIRIRAETVEEARRSLALAEAYVRAARARGWRVLVVAWAATPEVAALFRERLAELEREYGARTVLIEDRENGEEELARTTARLKAELLAEMDEEE
B10: FBXL12_hotspot_77_92 (protein)
chain: MSHLEIVVSQPATPPERREEALARARHTARYAAEIARGAKERQPELRITLVVRSEADPETTRALVRILAETAKELGVELVVEVAPENEAVAREVLAELGL
B11: FBXL12_hotspot_77_91 (protein)
chain: MKTVTIRVSFPAVPPEEAEALRERALRAMETALEIARGLKAAHPDVKIVIVLRIEGNPEVAREVAERAVREAHELGIEFRDESAPEVRAAAEALLAALAA
B12: GBRAPL2_0_7187 (protein)
chain: YRKEIEEAKKLSIEEAAEKFIKLVKEAVEDPSFSKEEIEELALEIVDTLVEIVKKENTEEAEDIYAETIREIREILEKVDPNLAAYVETEGFSKLLEIEE
B13: FBXL12_hotspot_109_6 (protein)
chain: MRVILSALGTEPELAERTFEATVTIAEGLLAAGHEVRVVLVAVEENREVAEAAAARLRALGAEVRLVVEETPEAAREAHERLLAEAEEELDREEEERERA
B14: FBXL12_hotspot_69_90 (protein)
chain: MIEVKASKESVDYVAELMKSALELAKKYLKEGDYENLLKAAEILIGAARAIKEYKPEEAAKLLEELIKVLKEAGTPEAKELAKEAEKVLEEIKKIIKERE
B15: FBXL12_hotspot_59_79 (protein)
chain: MRRIIVRGEPEQVIKQTRALADALIALIDEHRGTPEQARLEDMLVGLFEETIKYAKEIGDVELLETIVELADRALPHVSPEYQKRIEELRKEALEAIKKL
B16: FBXL12_hotspot_69_87 (protein)
chain: EFTVIVRDVSVEYALALAEAALERAEEALAAGDREAFLRLARVALAAIENILEEDPERALELAERLAELLERADDPRFEPLLERARELIERARRLLEERR
B17: FBXL12_hotspot_59_73 (protein)
chain: MVEVVIRGPLEQAIEQALALLKAAAELIVKHEGTEKQERLVSIFISTLRELYRLAAEAGDEEAIEEADKIVKELMEKVDPETAAKLKAEREAIKKELAAA
B18: FBXL12_hotspot_59_76 (protein)
chain: MRRIILRGPPEQRRANLVAYSDALIKLIKEHKGTPEAERLEEMLVGLFEEALRQAEAERDRALLETLAEQVKKAIPFVSPEYAKRLEEILERIERALAEL
B19: FBXL12_hotspot_59_74 (protein)
chain: MLEIRVSAHPDESTEQIKNTIRYAVEMIKELIERGLIEDAIAAIRSLGRSVTEIVIRRKNEEVYNFFLELLEELKEIANPEVKKVIDEVIKEFKERVKKA
B20: FBXL12_hotspot_59_78 (protein)
chain: MRRIIISGEPEQRIKNLKELSDALIELIDKHKGTPEAERLEEMLVGLFEEALEQAKKEKDLELLETLKKEIEKAKPHVSPEYAEKLEELLKEVEKEIAEL
B21: FBXL12_hotspot_59_75 (protein)
chain: MLEIRVSAHPDESLEAIKRTVEYAIEMIKELIKRGRIEDAKAAIRSVTRSVTEIVIRKGNEELAEHFLELLEELKEIANEEVKKVIEEAMEEFRERVAAA
B22: FBXL12_hotspot_59_77 (protein)
chain: MRRIIISGPSEQRIRNLREFSDALIELIDKHKGTPEAERLEEMLVGLFEESLKIAKEEKDVELLKELKKLVEEAIPHVSPEYAERLKKILEEIEKELAEL
B23: FBXL12_hotspot_59_72 (protein)
chain: MRRVVVRGPPEQALAQALALLEALLALLVEHEGTPDEPRLLELLESTYRELLRTARALGDAAAIERARAAIEAAKARLSPATAARLAEAVARAEAEVEAE
B24: FBXL12_hotspot_78_93 (protein)
chain: MRTLVISIPAFVSPDAAARARGIAYQAAAAIEALRAGWEVVISHADTPEAKRAALTILERAVAETGDEARIRSEEGRGAREILAELRAALAAEDEAAAAA
B25: GBRAPL2_0_7188 (protein)
chain: VEERIKEAEKLSIEEASKKFIEIIKEVVEDPSYSLEEIEEIALRIMKALTKIVKKENTEEAEKIYAETADKIREILSKVDPNIANYIETEAYSELLEIEE
B26: GBRAPL2_0_7189 (protein)
chain: LEERLEAARELSIEEAAEELLRLIREAVEDPSFSLEEIEELARRAVEVLVEIVRRENTEEAEEIAAETADEMREILLEIDPNLAADVETEFYSELLEIEE
B27: FBXL12_hotspot_78_95 (protein)
chain: MRVLRIVIPADLPPDPEQRQRGIEYQAQAAIEAVRAGWEVVIEAADTPEAKRAALEILRRTLAETGDPERIRSPEGENAREILARLEAELAAEEAAAAAA
B28: FBXL12_hotspot_59_80 (protein)
chain: MRVIRISGEPEQRIRQFELYSDALIELIKEHKGTPEAERLEEMLVGLFKYMLEVAKKEKNVELLETLVKQARKALPHVSPEYAKELEKIIKEAEKAIAEL
B29: FBXL12_hotspot_109_5 (protein)
chain: MTVLLVARATTPEAARRTGETALAIARGLRAAGHEVIAVIVTLEEAREIAEATAAELRALGAEVRLRTAATPEEVERAYAELRAEALARLDAREAAAAAA
B30: FBXL12_hotspot_59_81 (protein)
chain: MRRIIIRGEPEQRLRQFEALAKALIELIKEHKGTPEAERLEEMLVGLFEEALKYAKEEKDVELLEALIKLAKEALPYVSPEYQKRLEKIIEEAEKAIKEF
B31: FBXL12_hotspot_59_82 (protein)
chain: MVTVRVRGPLEQALAQALALLRAATALLAELADSPKRPKLLEIYKAVLREAVRLATEAGDEEALAEIERLLAEARAAVSPEDAAELEEAYAEARREAAAA
B32: FBXL12_hotspot_59_85 (protein)
chain: MRVVIVRGPVEEAARRITELLEAIAELLREIPQDERAERLVEIALSLLEEAVRLVEEGLDEELARRVIEAAERAAEEATPEQAERLNEAIERLREAIERR

Target: T1, FBXL12, Q9NXK8
Assay: median log2 fold change of GCK-ALFA target abundance (FLAG IP / Myc IP barcode read proportion) (log2 ratio); each designed protein is fused to an ALFA-tag nanobody in HEK293 cells to bring the named protein to FLAG-tagged glucokinase (GCK); Myc marks an untargeted standard; higher = target protein stabilised (more abundant)
Settings: target protein: 3xFLAG-MCP-GCK-ALFA reporter; HEK293 landing pad (RPLP)
How it was run: (§1)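 Sequencing of reverse-transcribed, amplified circular RNA barcodes from anti-FLAG and anti-Myc immunoprecipitates provided the readout for an ALFA-nanobody-fused binder library recombined into HEK293 landing-pad cells. Those cells were induced with 2 μg mL^−1 doxycycline, transfected with a plasmid expressing a FLAG-tagged target and a Myc-tagged standard, and lysed after 48 h. Target abundance is the per-binder median log2 ratio of FLAG to Myc barcode read proportions. Only barcodes at a proportion of ≥10^−7 in both replicates and binders with ≥3 barcodes per replicate were kept, with a 10^−6 pseudocount added before the two replicates were pooled.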

Binder | median log2 fold change
B1 | 0.238
B2 | -0.107
B3 | 0.319
B4 | -0.544
B5 | 0.19
B6 | -0.0926
B8 | -0.542
B9 | -0.304
B10 | 0.051
B11 | -0.734
B13 | 0.11
B14 | -0.0708
B15 | -0.207
B16 | -0.369
B17 | -0.363
B18 | -0.366
B19 | 0.185
B20 | 0.0323
B21 | -0.31
B22 | 0.0852
B23 | -0.077
B24 | -0.726
B27 | -0.49
B28 | -0.4
B29 | -0.531
B30 | -0.417
B31 | -0.218
B32 | -0.444

Target: GABARAPL2, P60520
Assay: as above
Settings: target protein: 3xFLAG-MCP-GCK-ALFA reporter; HEK293 landing pad (RPLP)
How it was run: as §1

Chain of GABARAPL2, P60520 (P60520 whole entry): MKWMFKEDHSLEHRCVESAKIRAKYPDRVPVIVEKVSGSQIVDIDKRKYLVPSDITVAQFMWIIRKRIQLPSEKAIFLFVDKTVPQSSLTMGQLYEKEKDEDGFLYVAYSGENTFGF

Binder | median log2 fold change
B7 | -0.38
B12 | 0.0199
B25 | -0.00159
B26 | -0.521

— the supplement of paper PMC12632987
